# Screening results from PubChem.
# Shown are actives, neighbours in structure and some others; about 0.97% of the full set was active somewhere.
# CIT2-GFP yeast = yeast TOR pathway CIT2-GFP modulation | S. cerevisiae CIT2-GFP strain, flow cytometry, 3 h; 100 means same as DMSO wells | GFP response vs DMSO, % at 10 µM | 320,000 compounds, 0.065% hits;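 active = GFP response relative to DMSO above a set limit, near the screen mean plus 3 SD, cut at about 150% in these data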;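 also: ratio of well median GFP fluorescence to mean of DMSO wells on the plate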
# AGP1 TOR yeast = yeast TOR pathway AGP1-GFP modulation. GFP response vs DMSO, % at 10 µM. S. cerevisiae AGP1-GFP multiplex flow cytometry, 3 h; GFP as percent of DMSO wells. AID 2066. 320,000 compounds, 0.02% hits;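 active = GFP response relative to DMSO above a set limit, near screen average plus 3 SD, cut at about 150% in these data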;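 also: median GFP channel fluorescence of the gated AGP1 strain per well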
# RPL19A TOR yeast = modulators of TOR pathway RPL19A-GFP in S. cerevisiae | percent response vs DMSO, % at 10 µM | 330,000 compounds, 0.3% hits | AID 2025 | S. cerevisiae RPL19A-GFP strain, flow cytometry, 3 h; stronger effect = lower value;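 active = percent response vs DMSO below 50%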;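 also: median channel GFP fluorescence of the barcoded RPL19A-GFP strain; ratio of sample median GFP to plate DMSO average so 100% = DMSO; lower means less RPL19A-GFP as with rapamycin TOR inhibition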
# LAP4-GFP MLPCN = modulators of TOR pathway LAP4-GFP in S. cerevisiae | AID 2023 | 320,000 compounds, 0.34% hits | GFP response vs DMSO, % at 10 µM | S. cerevisiae LAP4-GFP multiplex, flow cytometry GFP, 3 h; median GFP as percent of DMSO wells;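 active = GFP response vs DMSO above a set limit, about the screen mean plus 3 SD, cut at about 150% in these data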
# GASC-1 inh = human JMJD2C demethylase inhibition; Q9H3R0; GST-JMJD2C(1-420) H3K9me3 demethylation, DELFIA europium; inhibition, % at 2.35 µM; 330,000 compounds, 0.069% hits; AID 2099;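 active = more than half of a compound's replicate wells show inhibition beyond 50%, single wells judged on their own value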;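 also: signal counts dimethyl H3K9 product captured on neutravidin plate; 0% = median of DMSO wells and 100% = 0.3 times that DMSO median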
# Target sequence (Q9H3R0 1-420 limits assumed): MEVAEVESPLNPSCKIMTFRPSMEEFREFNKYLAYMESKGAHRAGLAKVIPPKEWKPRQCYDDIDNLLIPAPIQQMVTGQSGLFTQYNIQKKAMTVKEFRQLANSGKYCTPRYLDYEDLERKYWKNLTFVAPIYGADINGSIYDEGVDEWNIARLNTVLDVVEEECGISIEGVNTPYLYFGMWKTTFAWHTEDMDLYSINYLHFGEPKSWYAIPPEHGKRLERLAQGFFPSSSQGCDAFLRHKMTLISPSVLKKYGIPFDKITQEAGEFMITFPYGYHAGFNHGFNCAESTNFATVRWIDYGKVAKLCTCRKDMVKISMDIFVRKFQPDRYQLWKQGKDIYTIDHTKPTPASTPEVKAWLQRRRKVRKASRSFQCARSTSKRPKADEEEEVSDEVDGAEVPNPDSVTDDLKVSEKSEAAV
# MEP2-GFP yeast = alters MEP2-GFP fluorescence in TOR pathway yeast screen. S. cerevisiae MEP2-GFP strain, flow cytometry GFP, 3 h; 100% = DMSO control level. AID 2016. GFP response vs DMSO, % at 10 µM. 330,000 compounds, 0.51% hits;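 active = GFP response versus DMSO above a set limit, roughly screen mean plus 3 SD, cut at about 180% in these data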;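 also: median GFP fluorescence of the barcode-gated MEP2-GFP cells per well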
# LAP4 cherry2 = reconfirmed LAP4-GFP TOR pathway modulator in yeast; shares compounds with LAP4-GFP MLPCN; S. cerevisiae LAP4-GFP strain, flow cytometry GFP, 3 h; GFP response vs DMSO, % at 10 µM; 590 compounds, 20% hits;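 active = GFP signal as percent of the solvent control above about 150%, meaning raised reporter expression, limit read from the data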;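 also: ratio of well median GFP fluorescence to plate DMSO mean so 100% = DMSO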
# MEP2-GFP pick2 = reconfirmed MEP2-GFP TOR pathway modulator in yeast | shares compounds with LAP4-GFP MLPCN | S. cerevisiae MEP2-GFP strain, flow cytometry GFP, 3 h | GFP response vs DMSO, % at 10 µM | 590 compounds, 10% hits | AID 2622;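 active = GFP signal above 150% of the solvent control wells, that is a rise of more than half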;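 also: median channel GFP fluorescence of all gated yeast cells per well; ratio of median GFP to plate DMSO average so 100% = DMSO level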
# RPL19A GFP CP2 = yeast RPL19A-GFP TOR reporter modulation, second cherry pick; GFP response vs DMSO, % at 10 µM; S. cerevisiae RPL19A-GFP strain, flow cytometry GFP, 3 h; stronger effect = lower value; 100% means same as DMSO wells; 590 compounds, 3% hits; shares compounds with LAP4-GFP MLPCN; AID 2623;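 active = under 65% GFP response relative to DMSO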;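 also: median GFP channel fluorescence per well over the all cells gate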
# CIT2 GFP CP2 = second confirmation of modulators of TOR reporter CIT2-GFP in yeast | shares compounds with LAP4-GFP MLPCN | S. cerevisiae CIT2-GFP strain, flow cytometry GFP, 3 h; DMSO control wells read 100% | GFP response vs DMSO, % at 10 µM | 590 compounds, 8% hits | AID 2624;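 active = GFP response vs DMSO above about 150%, limit read from the data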;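 also: median green fluorescence per well over all gated yeast cells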
# AGP1-GFP pick2 = yeast AGP1-GFP TOR reporter modulation, second cherry pick; shares compounds with LAP4-GFP MLPCN; percent response vs DMSO, % at 10 µM; 590 tested, under 10 active; S. cerevisiae AGP1-GFP strain, flow cytometry GFP, 3 h;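 active = over 150 percent of DMSO response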;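 also: median GFP channel fluorescence over all cells without mother daughter split; sample median GFP divided by mean DMSO control so 100% equals DMSO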
# Yeast autofluor = counter-screen for compound autofluorescence in yeast s288c cells; S. cerevisiae s288c, 520 nm autofluorescence, flow cytometry, 3 h; stronger effect = higher value; zero means same as solvent-only cells; AID 2757; fluorescence change (kMESF span) at 33 µM; 610 tested, under 10 active; shares compounds with LAP4-GFP MLPCN;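 active = fluorescence span over the dose series, or activity score, above about 33, limit read from the data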
# Starred values were filed as active, the others as inactive; x = not tested or not shown; + = active, no number; [ ] = dose if it differs, or a comment.
SMILES,CIT2-GFP yeast,AGP1 TOR yeast,RPL19A TOR yeast,LAP4-GFP MLPCN,GASC-1 inh,MEP2-GFP yeast,LAP4 cherry2,MEP2-GFP pick2,RPL19A GFP CP2,CIT2 GFP CP2,AGP1-GFP pick2,Yeast autofluor
COc1cccc(NC(=O)CN(C)C(=O)CCCc2nc3ccccc3s2)c1,100,105,103,100,-2,107,x,x,x,x,x,x
CC(=O)c1ccc(NC(=O)CN(C)CC(=O)Nc2cccc(F)c2)cc1,84,91,93,91,2,94,x,x,x,x,x,x
O=C(NCc1nnnn1-c1ccc(F)c(F)c1)C(=O)c1c[nH]c2ccccc12,103,100,93,105,-12,94,x,x,x,x,x,x
Cc1cc(C)cc(OCC(=O)OCC(=O)NC2CC2)c1,80,112,84,183*,16,100,97,102,101,98,102,x
CCc1sc(C(=O)Nc2nc(-c3ccccn3)cs2)cc1C,118,88,84,191*,-1,108,212*,155*,106,114,103,1.4
Cc1[nH]n(-c2ccccc2)c(=O)c1C(c1ccccc1[N+](=O)[O-])C(C#N)C#N (centres undefined),100,83,105,168*,-19,95,x,x,x,x,x,1.3
COc1ccc(S(=O)(=O)Nc2cc(C(=O)NC(C)C)ccc2N2CCOCC2)cc1,92,98,95,97,-6,98,x,x,x,x,x,x
CC1(C)CC(=O)C=C(c2cccc(Br)c2)C1,89,92,92,109,1,85,x,x,x,x,x,x
CCNC(=S)NNC(=O)Cn1c(=O)c2c(ncn2CCOC)n(Cc2ccccc2)c1=O,81,97,85,179*,0,221*,99,108,101,102,100,x
C=C1CCN(Cc2ccccc2)S(=O)(=O)c2ccccc21,85,85,98,163*,-14,92,99,100,99,93,95,x
CCCN(CC(=O)Nc1ccccc1C)C(=O)c1ccc(-c2ccc([N+](=O)[O-])cc2)o1,132,140,70,196*,-3,609*,101,101,99,96,102,x
O=[N+]([O-])c1cc(CN2CCN(c3cccc(C(F)(F)F)c3)CC2)c2cccnc2c1O,114,x,88,214*,-7,116,x,x,x,x,x,0.91
Cc1nn(CC(=O)NC2CCC(C)CC2)c(C)c1[N+](=O)[O-] (centres undefined),92,93,93,94,0,93,x,x,x,x,x,x
Cc1ccc(/C=C/C(=O)c2ccc([N+](=O)[O-])o2)cc1,87,88,99,176*,5,97,x,x,x,x,x,1.9
COc1ccc(NC(=O)c2c(C)noc2C(C)C)cc1S(=O)(=O)N1CCCCC1,94,99,99,96,-1,93,x,x,x,x,x,x
